# This is a sample that favours compounds with a hit; in the whole collection about 2.9% have one here.
# NR1D1 modulator = modulators of Rev-erb alpha DNA binding, primary screen, biochemical, FITC-DNA, fluorescence polarization, uHTS; hit rate 0.79% among 370,000; Nuclear receptor subfamily 1 group D member 1 (Homo sapiens), P20393; Rev-erbα–FITC-DNA binding, 90 min; activity, % at 10 µM;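 active = activity above about 14%, limit read from the data; passing the limit was not always enough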;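 also: 0% = DMSO wells with 35 nM protein and 100% = DMSO wells with 750 nM protein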
# Target sequence (P20393 whole entry, looked up): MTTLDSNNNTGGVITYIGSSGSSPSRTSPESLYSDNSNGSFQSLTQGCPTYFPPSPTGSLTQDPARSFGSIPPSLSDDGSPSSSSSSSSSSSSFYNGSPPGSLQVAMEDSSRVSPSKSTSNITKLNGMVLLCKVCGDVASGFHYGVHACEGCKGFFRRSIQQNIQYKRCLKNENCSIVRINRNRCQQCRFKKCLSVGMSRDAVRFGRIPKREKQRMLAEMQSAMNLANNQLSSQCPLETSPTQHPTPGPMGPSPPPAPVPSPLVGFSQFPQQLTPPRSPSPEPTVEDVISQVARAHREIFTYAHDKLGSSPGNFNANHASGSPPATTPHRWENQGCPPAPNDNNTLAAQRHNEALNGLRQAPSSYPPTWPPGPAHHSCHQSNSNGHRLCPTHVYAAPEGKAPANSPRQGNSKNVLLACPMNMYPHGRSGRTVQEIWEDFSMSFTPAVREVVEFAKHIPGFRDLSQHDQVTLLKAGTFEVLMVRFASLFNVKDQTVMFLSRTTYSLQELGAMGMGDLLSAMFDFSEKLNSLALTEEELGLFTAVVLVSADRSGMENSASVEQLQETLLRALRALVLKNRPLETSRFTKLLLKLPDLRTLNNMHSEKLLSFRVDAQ
# SKN-1 inh = suppressors of acrylamide-induced Pgst-4::GFP reporter in worms, primary screen, SKN-1 inhibitor project, whole organism, uHTS, GFP/RFP fluorescence ratio, strain VP596; AID 624304, 2012; hit rate 0.49% among 360,000; C. elegans VP596 Pgst-4::GFP/RFP ratio, 24 h; inhibition, % at 21.8 µM;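 active = interference check ratio from 0.5 to 1.5 plus GFP to RFP signal ratio inhibition reaching or exceeding a fixed threshold, cut at about 30% in these data, passing the limit was not always enough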
# EP2 antag = human EP2 receptor antagonists, primary screen, TR-FRET cAMP, C6 glioma cells | Prostaglandin E2 receptor EP2 subtype (Homo sapiens), P43116 | C6 glioma cells expressing human EP2; cells stimulated with saturating PGE2 | inhibition, % at 25 µM | hit rate 0.52% among 260,000;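 active = percent inhibition above 40 after rounding to a whole number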;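 also: rat C6 glioma host cells with rolipram phosphodiesterase inhibitor present; the protocol text gives 20 µM as final concentration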
# RAM network inh = inhibitors of the yeast RAM network, primary screen, dse1pr::URA3 reporter, 5-FOA selection | S. cerevisiae dse1pr::URA3 reporter, 5-FOA growth OD615, 2 d; analog-sensitive cbk1-as2 kinase mutant strain | inhibition, % at 50 µM | hit rate 1.8% among 190,000 | AID 868, 2007;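 active = inhibition above a set limit, 3 SD over mean compound inhibition, cut at about 8.4% in these data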;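 also: 0% = DMSO-only wells with no growth and 100% = 10 µM 1-NA-PP1 full growth; inhibition rescues growth on 5-FOA so higher OD means more RAM inhibition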
# EP2 modulator = EP2 receptor modulators, cAMP readout, primary screen, cell-based, HTRF cAMP, PGE2 stimulation. Prostaglandin E2 receptor EP2 subtype (Homo sapiens), P43116. EP2-expressing cells, cAMP HTRF FRET, PGE2 co-stimulation. induction, % at 25 µM. hit rate 0.83% among 260,000;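 active = compounds whose cAMP rise, as percent of the full-agonist control response, exceeds 60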;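 also: rat C6 glioma line stably carrying human EP2 under a CMV promoter; the protocol text gives 20 µM as final concentration; 100% = response of wells given 1 µM PGE2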
# PG9 binder = binders of HIV-1 gp120 antibody PG9, primary screen, biochemical, TR-FRET | HIV-1 gp120 / PG9 antibody interaction | TR-FRET gp120-PG9 antibody binding | inhibition, % at 6.7 µM | hit rate 0.43% among 360,000 | AID 624416, 2012; in the data active = inhibition above about 8.5%
# The depositor's hits bear a star; x = no result given.
SMILES,NR1D1 modulator,SKN-1 inh,EP2 antag,RAM network inh,EP2 modulator,PG9 binder
CCn1c(O)c(C(=O)CC2NCCc3ccccc32)c(=O)n(CC)c1=S (stereo not drawn),x,51*,x,-1,-14,x
Cc1cc(C)cc(N2C(=O)NC(=O)/C(=C\c3cccn3-c3ccccc3)C2=O)c1,-3,-3,15,9.8*,-66,1
O=c1[nH]c(=O)n(-c2ccccc2)c(O)c1/C=C1/C(c2ccccc2)=Nc2ccccc21,0,36*,23,2,-57,-1
CC(=O)/C=C/c1ccccc1,-7,2,x,x,x,0
NC(=O)c1ccc(C(=O)Nc2ccc([As](=O)(O)O)cc2)cc1,2,x,2,x,8,1
O.O.[NH-]C1(C(=O)O)CCCC1.[NH-]C1(C(=O)O)CCCC1.[Ni+2],x,x,47*,x,26,x
C=Cn1cc(CN(CCc2ccccc2)Cc2cccs2)c(C)n1,x,x,2,x,69*,x
O=C(O)CSCC(=O)O,x,x,11,x,8,x
O=[As](O)(O)c1ccc(N=Nc2ccc(O)cc2)cc1,8,8,2,x,-21,-4
COc1ccc(N2C(=O)/C(=C/c3cccs3)C(=O)NC2=S)cc1,-1,6,10,x,-33,0
O=[As](O)(O)c1ccc(N=Nc2ccc([As](=O)(O)O)cc2)cc1,x,x,50*,x,-4,x
O=C(CN1C2CCC1CC(O)(c1ccccn1)C2)Nc1ccccc1F (stereo not drawn),x,x,5,x,-7,x
COc1ccc([N+](=O)[O-])cc1N=Cc1c(O)n(CCc2ccccc2)c(=O)n(C(C)C)c1=O,0,-3,7,11*,38,-1
COc1ccc(CN2CCN(C(=O)COc3ccc(OC)cc3)CC2)cc1,x,x,5,x,-34,x
CCOC(=O)C(O)(c1ccc(NC(=S)NC(=O)c2ccc(Cl)cc2Cl)c(C)c1)C(F)(F)F (stereo not drawn),-5,1,2,8,2,0
O=C(CN1C2CCC1CC(O)(c1ccco1)C2)Nc1ccccc1F (stereo not drawn),x,x,x,x,-24,x
CCC1=C(C[C@H]2NCCc3cc(OC)c(OC)cc32)C[C@H]2c3ccccc3CCN2C1,x,x,52*,x,21,x
C[C@@H]1O[C@H](OC2[C@@H](O)[C@H](O)C(O)[C@H](O)[C@H]2O)[C@@H](N)C[C@H]1N=C(N)C(=O)O (stereo partly drawn),x,x,51*,x,11,x
CCN1C(=O)C(=C/C=C/c2ccco2)C(=O)N(CC)C1=S,-2,64,9,4,18,-2
COc1ccccc1CN(CCN(C)C)C(=O)Cc1c(C)[nH]c2c(C)cccc12,x,x,10,x,-78,x
C=CCOc1c(CN2C3CCC2CC(O)(c2cccc(F)c2)C3)cccc1OC (stereo not drawn),x,x,3,x,-51,x
O=C(Nc1ccc([As](=O)(O)O)cc1)Nc1cccc(Cl)c1Cl,x,x,58*,x,2,x
COc1ccc(CN2CCN(C(=O)COc3ccc(C)cc3)CC2)c(OC)c1OC,x,x,14,x,-57,x
C#CCOc1ccc(CN2C3CCC2CC(O)(c2ccccc2F)C3)cc1OC (stereo not drawn),x,x,5,x,-16,x
Nc1nc(N)c(N=Nc2ccc([As](=O)(O)O)cc2)c(=O)[nH]1,x,x,42*,x,23,x
SMILES,NR1D1 modulator,SKN-1 inh,EP2 antag,RAM network inh,EP2 modulator,PG9 binder
Fc1cccc(F)c1-c1nc(-c2ccc(Cl)cc2)no1,-1,57*,15,x,-7,1
O=C1NC(=S)NC(=O)C1=Cc1cccn1-c1ccc(O)cc1,-34,-3,112*,8,-113,-1
CCCCCCn1c(N)c(C(=O)NCCN2CCOCC2)c2nc3ccccc3nc21,-2,12,4,0,35,2
CC(=O)C1CCC2C3CCC4C[C@H](O)CCC4(C)C3C[C@H](O)C12C (stereo partly drawn),x,x,12,x,-13,x
CN(C)CCN(C(=O)Cc1csc(Nc2ccccc2F)n1)C1CCN(C)CC1,x,x,4,x,-39,x
COC(=O)C1=C(C)OC(N)=C(C#N)C12C(=O)Nc1ccc(F)cc12 (stereo not drawn),x,x,9,x,-9,x
CC1C[C@H]2CC(=O)[C@H]3CCCN4CCC[C@H]2[C@]34C1 (stereo partly drawn),x,x,15,x,10,x
COC(=O)C(O)(c1ccc(NC(=S)NC(=O)c2ccc(Cl)cc2Cl)c(C)c1)C(F)(F)F (stereo not drawn),0,-1,13,9.3*,-47,-1
CC(=O)[O][Hg][c]1ccccc1,-4,x,113*,x,-40,x
CC(C)OP(=O)(OC(C)C)C(O)c1ccccc1F (stereo not drawn),-8,5,50*,1,2,1
CCCCCn1c(N)c(C(=O)NCCN2CCOCC2)c2nc3ccccc3nc21,-6,34*,10,0,25,-3
CC(=O)c1ccc2c(c1)C1C(Cl)C(Sc3ccccc3[N+](=O)[O-])CC1C(C(=O)O)N2 (stereo not drawn),-24,-1,20,11*,-20,-6
O=[N+]([O-])c1ccc(NC2CCCC2)c2ccncc12,x,18,x,x,x,x
CC(=O)OC1C(=O)OCC23CCC4(C)OC4C2OC2CC(OC(=O)C=CC=CC(=O)OCCC1C)C3(C)C21CO1 (stereo not drawn),10,42*,x,x,x,0
CCOC(=O)c1c(-n2c(C)cc(C=C3C(=O)NC(=S)NC3=O)c2C)sc2c1CCCC2,x,13,10,11*,-9,x
O=C1/C(=C\c2ccc(Cl)cc2)N2CCC1CC2,x,x,17,x,-110,x
c1cc2c(c(NC3=NCCN3)c1)CCCC2,x,x,43*,x,-12,x
Cn1nc(CC(=O)N2CCCCC2CN2CCCCC2)c2ccccc2c1=O (stereo not drawn),x,x,3,x,0,x
CCCCn1c(N)c(C(=O)NCc2cccs2)c2nc3ccccc3nc21,2,23,2,5,62*,-1
O=C(O)C[SH+]CC(=O)O.O=C(O)C[SH+]CC(=O)O.[Cu],x,x,44*,x,17,x
C1=CC2CCC(C1)N2CCN1C2C=CCC1CC2,x,x,6,x,0,x
C[CH2][Hg][S]c1ccccc1C(=O)O,-4,38*,115*,x,-38,-3
Nc1nc(N)c(N=Nc2ccc([As](=O)(O)O)c(O)c2)c(N)n1,x,x,36,x,5,x
